Test results: PubChem BioAssay (NCI)
The panel holds about 83,000 compounds, 20% with a hit somewhere; the sample as a whole holds those more often.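 Negative percent growth values reflect cell death: -40 means 40% of the cells present at the start died, and -100 means all died.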 A number with no mark means an inactive call. The source made the active and inactive calls. Rule for the calls: active = growth percent below 10; inactive = the rest.

Columns and labels:
Test in all cases: NCI-60 one-dose screen, 48 h (100 = growth as untreated, 0 = no growth, -100 = all killed)
Conditions in all cases: 10 µM unless noted
HCT-15 colon = system: HCT-15 colon
HT29 colon = system: HT29 colon
SNB-19 CNS = system: SNB-19 CNS
U251 CNS = system: U251 CNS
PC-3 prostate = system: PC-3 prostate
SK-MEL-5 melanoma = system: SK-MEL-5 melanoma
UACC-62 melanoma = system: UACC-62 melanoma
LOX IMVI melanoma = system: LOX IMVI melanoma
SK-MEL-28 melanoma = system: SK-MEL-28 melanoma
SK-MEL-2 melanoma = system: SK-MEL-2 melanoma
SN12C renal = system: SN12C renal
UO-31 renal = system: UO-31 renal
TK-10 renal = system: TK-10 renal
ACHN renal = system: ACHN renal
CAKI-1 renal = system: CAKI-1 renal
A498 renal = system: A498 renal
CCRF-CEM leukemia = system: CCRF-CEM leukemia
MOLT-4 leukemia = system: MOLT-4 leukemia
EKVX NSCLC = system: EKVX NSCLC

SMILES | growth (HCT-15 colon) | growth (HT29 colon) | growth (SNB-19 CNS) | growth (U251 CNS) | growth (PC-3 prostate) | growth (SK-MEL-5 melanoma) | growth (UACC-62 melanoma) | growth (LOX IMVI melanoma) | growth (SK-MEL-28 melanoma) | growth (SK-MEL-2 melanoma) | growth (SN12C renal) | growth (UO-31 renal) | growth (TK-10 renal) | growth (ACHN renal) | growth (CAKI-1 renal) | growth (A498 renal) | growth (CCRF-CEM leukemia) | growth (MOLT-4 leukemia) | growth (EKVX NSCLC)
COc1ccc(C2C=C(c3ccc(Cl)cc3)N=C3SC=C(C)N32)c(Br)c1 (stereo not given) | 25.4% | 4.51% (active) | 78.2% | 49.7% | 60.7% | 48.9% | 58.1% | 16.7% | 38.4% | 68.3% | 46.4% | 40.7% | 65.2% | 53% | 49.9% | 90.2% | 7.84% (active) | 29.5% | 
O=c1c2sc3ncccc3c2nnn1-c1ccccc1 | 96% | 109% | 93.6% | 97.7% | 98.7% | 102% | 105% | 104% | 109% | 101% | 98.7% | 90.6% | 126% | 106% | 93.5% | 102% | 90.7% | 97.7% | 
COc1ccc(/C=C2\CN(Cc3cn(CCNc4ccnc5cc(Cl)ccc45)nn3)C/C(=C\c3ccc(OC)c(OC)c3)C2=O)cc1OC | 76% | -42.4% (active) | 58.1% | 6.39% (active) | 12.1% | 10.8% | 7.74% (active) | -28.3% (active) | 21.6% | -19.7% (active) | -0.659% (active) | 80.5% | 8.71% (active) | 51.4% | 97.4% | 32.5% | 0.689% (active) | -3.65% (active) | 
Cc1csc(NC(c2ccccc2)c2c(C)nc3ccccn23)n1 (stereo not given) | 100% | 98% | 93.5% | 94.7% | 82.6% | 99.6% | 94.2% | 96.5% | 110% | 107% | 99.9% | 76% | 111% | 102% | 94.5% | 70.9% | 101% | 92.3% | 
COc1ccc(S(=O)(=O)n2cc(C(=O)C(=O)Nc3ccncc3)c3ccccc32)cc1F | 84.2% | 83.9% | 78.9% | 77.4% | 79.8% | 73.5% | 65.5% | 70.2% | 92.2% |  | 73.7% | 81.8% | 102% | 66.7% | 55.3% | 73.4% |  |  | 39.5%
COc1cc(-c2nn(-c3cccc(NC(=O)c4ccc(N5CCOCC5)c(C(F)(F)F)c4)c3)cc2-c2ccncc2)ccc1Cl | 16.7% | -13.3% (active) | 45.1% | 2.49% (active) | 8.17% (active) | 3.41% (active) | 8.35% (active) | 13.7% | 28.4% | -8.84% (active) |  | 24.6% | 17.8% | 21.3% | 39.9% | -29.7% (active) | 0.907% (active) | 4.07% (active) | 
COc1ccc(/C=N\NC(=O)CN2CCN(c3cc4c(cc3F)c(=O)c(C(=O)N/N=C/c3ccc(OC)c(OC)c3)cn4C3CC3)CC2)cc1OC | 98% | 6.97% (active) | -0.836% (active) | -16% (active) | 13.3% | 41.9% | -52.1% (active) | -77.7% (active) | -34.1% (active) |  | -8.5% (active) | 85% | 65.1% | 102% |  | 89.1% | 9.85% (active) | 5.8% (active) | 55%
Cc1cc(C2=NNC(=O)Cc3cc4c(cc32)OCCO4)cc(C)c1N | 31.7% | 7.97% (active) | 48% | 36.6% | 49.1% | 10.2% | 44.1% | 39.7% | 42.3% |  | 43.6% | 40% | 60.6% | 48.7% | 40.4% | 24.2% |  | 52.2% | 59.6%
O=C(Nc1ccncc1)C(=O)c1cn(S(=O)(=O)c2ccccc2F)c2ccccc12 | 31.7% | 7.48% (active) | 60.6% | 30.7% | 40.1% | 13.5% | 32.3% | 37% | 61.5% |  |  | 52.9% | 101% | 56.8% | 35.6% | 49.7% |  | 39.1% | 49.2%
C=C1CCC2C(C)(CO)C(O)CCC2(C)C1C/C=C1/C(=O)OCC1O/C=C/c1ccccc1 (stereo not given) | 57.8% | 56.6% | 95.3% | 83.8% | 58.6% | 82.1% | 65.2% | 36.8% | 93.3% |  | 73.8% | 69.1% | 119% | 87.2% | 77.1% | 86.4% | 10.7% | 21.2% | 103%
COc1ccc(-c2ccc(C)n2-c2ccc(-c3nc4ccccc4s3)cc2)cc1 | 96.5% | 92% | 91.9% | 90% | 91.6% | 102% | 86.1% | 88.3% | 113% |  | 86.6% | 86.6% |  | 90.9% | 76% | 65.7% |  | 81.8% | 78%
O=C1NN(C(=O)c2ccc(Cl)cc2)C(c2ccccc2)=N/C1=C\c1cn(-c2ccccc2)nc1-c1ccccc1 | 92.6% | 87.8% | 90.7% | 92.4% | 94.8% | 79.9% | 91% | 97.6% | 94.8% |  | 93.2% | 90.6% | 102% | 98.5% | 80.4% | 69% |  | 98.6% | 81.4%
COc1ccc(C(=O)N2NC(=O)/C(=C/c3ccccc3F)N=C2c2ccccc2)cc1 | 112% | 113% | 99% | 96.7% | 104% | 113% | 102% | 102% | 112% |  |  | 89.8% | 108% | 122% | 98.9% | 104% |  | 109% | 103%
COc1ccc(C(=O)c2cc(OC)c(OC)c(OC)c2OC)cc1O | 30.2% | 55.6% | 40.6% | 33.4% | 68.4% | 2.02% (active) | 40.3% | 38.7% | 45.6% |  |  | 56.5% | 95.9% | 54.5% | 55.4% | 67.7% |  | 44.2% | 93.8%
COc1ccc(-c2c(N)n[nH]c2-c2cc3c(c(OC)c2OC)OCO3)cc1 | 101% | 103% | 104% | 94.1% | 101% | 110% | 82.9% | 95% | 104% |  | 92.5% | 84% | 101% | 96.9% | 94.4% | 75.7% |  | 96.5% | 92.4%
O=C1/C(=C/c2ccccc2)CN(C(=O)CCN2CCC(=NO)CC2)C/C1=C\c1ccccc1 | -42.7% (active) | -81% (active) | -18.6% (active) | -52.7% (active) | -7.51% (active) | -59.2% (active) | -59.7% (active) | -90.7% (active) | -27.4% (active) |  | -18.6% (active) | -84% (active) | 0.636% (active) | -11% (active) | -6.16% (active) | 80% | -2.62% (active) | 8.95% (active) | 1.08% (active)
Oc1ccc(Cl)cc1-c1cc(-c2ccc(F)cc2)n[nH]1 | 30% | 98.7% | 77.6% | 63.8% | 63.8% | 45.2% | 59.2% | 61.3% | 105% |  | 66.6% | 37.5% | 114% | 74.3% | 50.4% | 69.6% |  | 60.9% | 50.6%
